Data taken from ChEMBL document CHEMBL3433997, “St. Jude Leishmania screening dataset” (2016).
Where “and” joins values, the source holds several entries; their conditions need not be identical. Equal values may be shown once.

How the values were obtained:
Assay type in all cases: functional
[1] = target: Solute carrier family 2, facilitated glucose transporter member 1 (Homo sapiens) (UniProt P11166); test: ST_JUDE_LEISH: Cytotoxicity at 2uM final concentration against transgenic Leishmania Mexicana promastigotes LmGLUT1 that are glucose transport deficient and complemented with the human glucose transporter GLUT1. Activity is measured by DNA content using SYBR green in vitro
[2] = target: Hexose transporter 1 (Plasmodium falciparum) (UniProt O97467); test: ST_JUDE_LEISH: Cytotoxicity at 2uM final concentration against transgenic Leishmania Mexicana promastigotes LmPfHT that are glucose transport deficient and complemented with the Plasmodium falciparum hexose transporter. Activity is measured by DNA content using SYBR green in vitro
[3] = target: Glucose transporter (Leishmania mexicana) (UniProt O61059); test: ST_JUDE_LEISH: Cytotoxicity at 2uM final concentration against transgenic Leishmania Mexicana promastigotes LmGT2 that are glucose transport deficient and complemented with the L. Mexicana glucose transporter 2. Activity is measured by DNA content using SYBR green in vitro

Chain of Solute carrier family 2, facilitated glucose transporter member 1 (Homo sapiens) (P11166 whole entry): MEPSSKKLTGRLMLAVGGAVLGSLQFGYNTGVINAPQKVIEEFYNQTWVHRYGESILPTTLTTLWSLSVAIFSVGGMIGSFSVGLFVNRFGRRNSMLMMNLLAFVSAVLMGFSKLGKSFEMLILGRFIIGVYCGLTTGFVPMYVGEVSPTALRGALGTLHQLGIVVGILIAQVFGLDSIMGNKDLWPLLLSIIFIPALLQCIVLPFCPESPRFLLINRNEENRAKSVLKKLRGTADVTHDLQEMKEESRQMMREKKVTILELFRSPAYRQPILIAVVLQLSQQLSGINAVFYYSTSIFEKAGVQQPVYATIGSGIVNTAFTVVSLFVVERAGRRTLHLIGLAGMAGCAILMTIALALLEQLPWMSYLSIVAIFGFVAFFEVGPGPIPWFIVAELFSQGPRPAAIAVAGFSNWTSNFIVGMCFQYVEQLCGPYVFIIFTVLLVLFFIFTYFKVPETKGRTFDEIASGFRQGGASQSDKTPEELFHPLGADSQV

Compound | inhibition [1] | inhibition [2] | inhibition [3]
Cc1nc(-c2ccc(-c3ccc(C(=O)Nc4ccc(Cl)c(N5CCN(C)CC5)c4)cc3)c(C)c2)no1 | 8.11% | 7.83% | 8.29%
Nc1nc(N)c2cc(NC(=O)c3ccc(Cl)c(Cl)c3)ccc2n1 | 5.31% | 2.01% | 4.8%
c1cc(CNCCN2CCNCC2)cc(-c2ccc(-c3nc4ccccc4[nH]3)cc2)c1 | 18.3% | 16.8% | 13.2%
CCc1ccc(CN2CCC(CN(c3ccc(N4CCOCC4)c(F)c3)S(=O)(=O)c3ccc(C(C)(C)CC)cc3)CC2)cc1 | 3.54% | 0.74% | 3.68%
CC1(C)N=C(N)N=C(N)N1CCc1ccccc1 | 11.6% | 7.56% | 8.45%
COCCOCCOCCn1ccc2c3c(N)nc(N)nc3ccc21 | 4.65% | 1.94% | 2.29%
CCOC(=O)c1c(NC(=O)c2ccccc2)sc2c(O)c(CN(CC)CC)ccc12 | 12% | 5.42% | 2.36%
Cc1ccc2nc(C)cc(N/N=C/c3ccc([N+](=O)[O-])cc3)c2c1 | 104% | 101% | 104%
Oc1cccc(Nc2nc(NCc3ccco3)c3ccccc3n2)c1 | 19.6% | 12.2% | 4.1%
NCCCNc1ccnc2cc(Cl)ccc12 | -0.29% | 1.55% | 10.7%
Cc1ccc(O)c(CN2CCCC(COC(c3ccc(F)cc3)c3ccc(F)cc3)C2)c1 (stereo not drawn) | 2.33% | -0.35% | -4.12%
NC(=O)c1ccccc1OCC(=O)Nc1cccc(-c2ccc(-c3nc4cc(C(F)(F)F)ccc4[nH]3)cc2)c1 | 4.44% | 3.99% | 2.79%
O=C(Nc1ccc2c(c1)CCN(C1CCC1)CC2)c1ccc(-c2cn3ccccc3n2)cc1 | 3.01% | 1.01% | 3.48%
CCCc1ccc(S(=O)(=O)Nc2ccc3c(c2)CCC3)cc1 | 1.93% | 4.05% | 3.52%
CC(C)NCc1ccc(-c2ccc(CN3CCCC(c4ccccc4)C3)cc2)c(C(=O)NCC2CCCCC2)c1 (stereo not drawn) | -0.28% | -0.36% | -6.06%
O=C(Nc1cccc(-c2ccc(-c3nc4cc(F)ccc4[nH]3)cc2)c1)c1cccnc1 | 7.59% | 7.21% | 6.47%
Cc1nc(-c2nc(NCc3ccncc3)ncc2-c2ccsc2)sc1C | -1.32% | -0.89% | 0.31%
CC[C@H](N/C(=N\c1cccc(Cl)c1Cl)Nc1ccc(C#N)cc1O)c1ccccc1 | 7.88% | 9.4% | 6.46%

Compound | inhibition [1] | inhibition [2] | inhibition [3]
CCCC[C@H](NC(=O)O[C@H](COc1ccc(OCc2ccccc2)cc1)C(C)(C)C)C(=O)C(=O)Nc1cc[nH]n1 | 3.68% | 3.22% | 1.64%
Cc1[nH]c(C)c(-c2ccc(Oc3ccc(OC(F)(F)F)cc3)cc2)c(=O)c1Br | -1.24% and 1.98% | -1.18% and 1.4% | -2.31% and 2.01%
O=S(=O)(Nc1cc2c(cc1OCc1ccccc1)CCN(C1CCC1)CC2)c1ccc(-c2ccc(Cl)cc2)cc1 | 1.72% | 2.61% | -1.11%
Nc1nc2c(ncn2OC[C@H](CO)OCP(=O)(O)O)c(=O)[nH]1 | 0.43% | -1.69% | -1.85%
CC(C)c1ccc(CN2CCCCC(NC(=O)c3cc(-c4cccc(F)c4)cs3)C2)cc1 (stereo not drawn) | -2.71% | 3% | 0.54%
CNC(=O)c1cc(NCCCNCc2ccc(Cl)c(C(F)(F)F)c2)nc2ccccc12 | -1.98% | -1.73% | -2.48%
O=C(Nc1ccc(OC2CCN(Cc3ccccc3)C2)c(Cl)c1)c1ccsc1 (stereo not drawn) | 1.05% | 2.26% | 2.75%
CCOc1cc(C(=O)N[C@@H](Cc2ccccc2)[C@H](O)CNCc2cc(OC)cc(OC)c2)cc(N2CCCS2(=O)=O)c1 | -0.26% | -0.9% | 1.04%
Cc1cccc(-n2nc(C)c3c2NC(=O)CC3C(=O)c2ccc(Cl)s2)c1 (stereo not drawn) | 1.99% | 4.4% | 2.73%
O=C(/C=C/c1ccc(Cl)c(Cl)c1)N1CCC(CCN2CCC(c3c[nH]c4cc5c(cc34)OCO5)CC2)CC1 | 0.05% | 0.01% | -0.27%
Cc1nc(N)nc(N)c1OCCCCCCOc1ccccc1 | 2.38% | 4.83% | -0.89%
O=C(Nc1ccc(C(=O)OCC(c2ccccc2)c2ccccc2)cc1)N[C@@H](Cc1ccc(O)cc1)C(=O)NC1CCN(Cc2ccc(O)cc2)C1 (stereo partly drawn) | -0.47% | -1.74% | -3.39%
Cn1nc(C(F)(F)F)cc1-c1ccc(C(=O)Nc2ccc3c(c2)CNCC3(C)C)s1 | 4.85% | 0.03% | 2.34%
FC(F)(F)c1ccc2[nH]ccc(=NN=Cc3cccc(Cl)c3)c2c1 | 1.05% | -0.16% | -3.89%
Cc1[nH]c(C)c(-c2ccc(Oc3ccc(C(F)(F)F)cc3)cc2)c(=O)c1Br | 3.22% | 5.35% | 3.05%
Clc1ccccc1/C=C/c1cncnc1Nc1ccc2[nH]c(Cc3ccccc3)nc2c1 | 7.21% | 2.53% | 1.23%
COc1ccc(OCCCN2CCCCC2)cc1S(=O)(=O)c1ccc(OCc2ccc(C(F)(F)F)cc2)cc1 | 2.4% | 0.01% | 2.1%
Cc1nc(N/C=C/c2ccc(O)cc2)cc(N2CCCC2)n1 | 8.44% | 6.81% | 7.13%
